Records with an inconclusive call do not appear. Entries that show only a call come without a potency. Activity calls are given as the source filed them. The call rests on the fitted dose curve; in most records, active means well fitted inhibition curve with a large enough effect; inconclusive means small, poorly fitted or top-dose-only effect; inactive means flat fitted curve, though single readings scatter.
The compounds below were run on CRL-7250 (assay: qHTS assay to identify novel small-molecules to repurpose for Merkel cell carcinoma treatment (AID 1296009; further: nearly all actives have a fitted effect of over 60% in size)). Conditions: MCC and control cell lines, CellTiter-Glo viability, 72 h; series mostly up to 92 µM.
Outline: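 After compound transfer in DMSO, plates were kept 72 hr at 37 degree celsius. Luminescent ATP signal from CellTiter-Glo served as viability measure, normalized against DMSO and no-cell controls.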
With CC1OC(O[C@H]2[C@@H](O)C[C@@]3(C)C([C@H](O)C[C@]4(C)C3CC=C3C5CC(C)(C)CC[C@]5(C(=O)OC5OC(CO)C(O)C(O)C5OC5OCC(OC6OCC(OC7OCC(O)C(O)C7O)C(O)C6O)C(OC6OCC(O)(CO)C6O)C5O)CC[C@]34C)[C@]2(C)CO)C(O)C(O)C1O (some centres undefined) the outcome was “inactive [at 9.27 µM]”.
With COC(=O)C1=C[C@@H](O)[C@@H](O)[C@H](O[C@@H]2O[C@H](COC(=O)/C=C/c3ccccc3)[C@@H](O)[C@H](O)[C@H]2O)C1 the Potency was “inactive”.
For NS(=O)(=O)c1ccc(NC(=O)Nc2ccc(F)cc2)cc1, the Potency was “inactive”.
In the case of COc1ccccc1CN[C@H]1CCCN[C@H]1c1ccccc1, the Potency is reported as “inactive”.
CC(C)[C@@H]1C(=O)N(S(C)(=O)=O)[C@@H]2CCN(C(=O)/C=C/CN3CCCCC3)[C@H]21 was tested, and the Potency was “inactive”.
O=C(O[C@@H]1O[C@H](CO)[C@@H](O)[C@H](O)[C@H]1O)c1ccccc1 was tested, and the Potency was “inactive”.
In the case of C[C@@H]1O[C@@H](O[C@@H]2[C@@H](O)[C@H](O[C@H]3[C@H](O[C@H]4CC[C@@]5(C)C(CC[C@]6(C)C5CC=C5[C@@H]7CC(C)(C)CC[C@]7(C(=O)O[C@@H]7O[C@H](CO)[C@@H](O)[C@H](O)[C@H]7O[C@@H]7O[C@@H](C)[C@H](O[C@@H]8O[C@@H](C)[C@H](O)[C@@H](O)[C@H]8O)[C@@H](O)[C@H]7O)CC[C@]56C)[C@@]4(C)CO)O[C@H](C(=O)O)[C@@H](O)[C@@H]3O)O[C@H](CO)[C@H]2O)[C@H](O)[C@H](O)[C@H]1O (some centres undefined), the outcome is reported as “inactive [at 9.27 µM]”.
For OC1COC(OCC2OC(OCCc3ccccc3)C(O)C(O)C2O)C(O)C1O (centres undefined), the Potency was “inactive”.
In the case of CC(C)C1NC(=O)C(CC2(O)c3ccccc3N3C(=O)C(Cc4ccccc4)NC32)NC1=O (centres undefined), the Potency is reported as “inactive”.
With C/C=C1/[C@H](O[C@@H]2O[C@H](CO)[C@@H](O)[C@H](O)[C@H]2O)OC=C(C(=O)OC)[C@H]1CC(=O)O[C@@H]1O[C@H](CO)[C@@H](O)[C@H](O)[C@H]1O the Potency was “inactive”.
For FC(F)(F)c1cc(C(F)(F)F)c2ccc3nc(-c4nnco4)cn3c2n1, the Potency was “inactive”.
C[C@@H]1O[C@@H](OC[C@H]2O[C@@H](OCc3ccccc3)[C@H](O)[C@@H](O)[C@@H]2O)[C@H](O)[C@H](O)[C@H]1O was tested, and the Potency was “inactive”.
CC(C)C1CCC(C(=O)N[C@@H](Cc2ccccc2)C(=O)O)CC1 (some centres undefined) was tested, and the Potency was “inactive”.
In the case of O=C(O)/C=C/c1ccc(O[C@@H]2O[C@H](CO)[C@@H](O)[C@H](O)[C@H]2O)cc1, the Potency is reported as “inactive”.
With Clc1cccc(COc2cncc(N3CCNCC3)n2)c1 the Potency was “inactive”.
CC1(C)O[C@H]2CC(=O)OC[C@@]23C1=C(O)C(=O)[C@]1(C)C3CC[C@@]2(C)[C@H](c3ccoc3)OC(=O)[C@H]3O[C@]321 (some centres undefined) was tested, and the Potency was “inactive”.
COc1cc(C(O)C(CO)Oc2ccc(CCCO[C@@H]3O[C@@H](C)[C@H](O)[C@@H](O)[C@H]3O)cc2OC)ccc1O (some centres undefined) was tested, and the Potency was “inactive”.
With CCn1c(=O)n([C@H]2CCCN(c3nccc(-c4cc5ccccc5o4)n3)C2)c2ccccc21 the Potency was “inactive”.
In the case of Cc1c(C)c(NCC(=O)N(C)C2CCN(Cc3ccc(C(N)=O)cc3)CC2)c(C)c(C)c1N, the Potency is reported as “inactive”.
With C=C1CC[C@@H]2[C@](C)(CO[C@@H]3O[C@H](CO)[C@@H](O)[C@H](O)[C@H]3O)CCC[C@@]2(C)[C@@H]1CCC1=CCOC1=O the Potency was “inactive”.
In the case of O=C(NCCCN1CCC2(CC1)OCc1ccccc12)[C@H]1CCCN1Cc1ccccc1, the Potency is reported as “inactive”.
In the case of CC(/C=C/[C@]1(O)[C@@]2(C)CO[C@@]1(C)C[C@@H](O)C2)=C\C(=O)O[C@@H]1O[C@H](CO)[C@@H](O)[C@H](O)[C@H]1O, the Potency is reported as “inactive”.
With O=C(Cc1ccc(-c2ccccc2)cc1)NC1CCC1 the Potency was “inactive”.
With C=C(C)C1CCC2(C(=O)O)CCC3(C(=O)O)C(CCC4C5(C)CCC(O)C(C)(C(=O)O)C5CCC43C)C12 (centres undefined) the Potency was “inactive”.
O=C(Nc1ccn[nH]1)c1c(F)cccc1F was tested, and the Potency was “inactive”.
In the case of COCCOc1cnc2ccn([C@H](C)c3nnc4c(F)cc(-c5cnn(C)c5)cn34)c(=O)c2c1, the Potency is reported as “inactive”.
CC1CC(=O)C2C(O)(C1)CC(O)C13OC1c1c(O)cccc1C(=O)C23O (centres undefined) was tested, and the Potency was “inactive”.
NC[C@@H]1O[C@@H](O[C@@H]2[C@@H](O[C@@H]3O[C@H](CO)[C@@H](O)[C@H]3O)[C@H](O)[C@@H](N)C[C@H]2N)[C@@H](N)[C@H](O)[C@H]1O was tested, and the outcome was “inactive [at 9.27 µM]”.
For C#Cc1cnc2[nH]c(=O)n(C(CC)CC)c2n1, the Potency was “inactive”.

From PubChem BioAssay (NCATS)
